The list is not random: actives were taken first. Their share in the collection is about 2.8%.
RGS4 inh: Inhibitors of Regulator of G Protein Signaling (RGS) 4: qHTS | Regulator of G-protein signaling 4 (Homo sapiens), P49798 | Transcreener GDP fluorescence polarization, RGS4-accelerated GTP hydrolysis | Potency, µM (doses to about 114 µM), for the others: top-dose activity change, negative = inhibition, hits mostly inhibitors | hit rate 0.039% among 390,000 | AID 504845, 2011; active = well fitted inhibition curve with a large enough effect; inconclusive = small, poorly fitted or top-dose-only effect; inactive = no such curve, though single readings can be large or run the other way; note: potency is the fitted concentration of half-maximal effect; % is set by controls: 0 for no effect and ±100 for the full control effect; nearly all actives have a fitted effect of over 75% in size
Target sequence (P49798 whole entry, looked up): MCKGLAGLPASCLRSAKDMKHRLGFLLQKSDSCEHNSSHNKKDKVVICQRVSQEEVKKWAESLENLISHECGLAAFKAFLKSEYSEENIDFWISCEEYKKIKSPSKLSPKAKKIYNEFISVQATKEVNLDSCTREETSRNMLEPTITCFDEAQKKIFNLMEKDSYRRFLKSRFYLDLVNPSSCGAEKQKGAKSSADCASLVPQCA
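MLSMR compounds (23 nl, pin-transferred) preincubated 10 min at room temperature with a 500nM (2x) first reagent, then RGS4 at 900nM (2x) plus Transcreener GDP mix added; fluorescence polarization (620/688 nm) read before and after 90 min at 30 °C.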
PI4K2A inh: qHTS for small molecular inhibitors of PI4K2A; hit rate 0.13% among 420,000; activity change, negative = inhibition, % at 76.9 µM; AID 1346378, 2018; purified PI4K2A, ADP-Glo luminescence, 1 h; active compounds read low; in the data active = activity change below about -50%; inconclusive = mostly about -30% to -49%;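 note: -100% = wells without enzyme as full effect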
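PI4K2A activity was measured by ADP-Glo luminescence: enzyme (4 ug/mL stock) and phosphatidylinositol (1.2 mM stock) in Tris pH 7.5/MgCl2/EGTA/Triton X-100 buffer were reacted with ATP (300 microM stock) for one hour at ambient temperature.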
LDHA block: qHTS assay for inhibitors of human lactate dehydrogenase; L-lactate dehydrogenase A chain (Homo sapiens), P00338; purified LDHA, NADH/diaphorase-resazurin fluorescence; active compounds read low; activity change, % (values are at about 110 or 230 µM); hit rate 0.15% among 480,000; in the data active = activity change below about -30%; inconclusive = mostly about -25% to -30%;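 note: plate controls were DMSO wells for no effect and wells without enzyme for full effect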
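Human LDH5 (2 nM) was incubated with 0.06 mM NADH and 0.2 mM pyruvate for 5 min at room temperature in Tris pH 7.4. Remaining NADH was coupled through diaphorase/resazurin, and resorufin fluorescence was read at 0 and 20 min.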
DRD3 agonist: qHTS of D3 Dopamine Receptor Agonist: qHTS; D3R DiscoveRx beta-arrestin cells, luminescence, 90 min; max activation, %; D(3) dopamine receptor (Homo sapiens), P35462; hit rate 0.58% among 410,000; in the data active = max activation above about 30%; note: 0% is about no effect
Target sequence (P35462 whole entry, looked up): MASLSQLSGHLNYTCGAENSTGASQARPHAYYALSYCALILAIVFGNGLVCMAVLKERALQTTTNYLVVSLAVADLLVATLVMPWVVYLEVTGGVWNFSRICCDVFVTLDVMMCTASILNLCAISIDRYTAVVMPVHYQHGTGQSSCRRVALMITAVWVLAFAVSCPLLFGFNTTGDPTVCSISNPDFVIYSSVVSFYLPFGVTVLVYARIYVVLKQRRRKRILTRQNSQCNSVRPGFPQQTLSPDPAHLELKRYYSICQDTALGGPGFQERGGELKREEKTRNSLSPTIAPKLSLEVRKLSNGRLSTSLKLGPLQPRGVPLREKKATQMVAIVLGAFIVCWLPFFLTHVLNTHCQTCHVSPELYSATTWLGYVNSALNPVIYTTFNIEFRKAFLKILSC
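Agonist-mode cell screen: cells plated at 1500/well and incubated overnight at 37 °C, then exposed to library compounds for 90 min at 37 °C. Detection reagent was added for 30–60 min at room temperature, and luminescence was read.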
Akt phos inh: HTS Assay for Inhibitors of Akt Phophorylation: Primary Screen. Neuro2A IGF-stimulated pAkt S473 HTRF, 20 min; active compounds read low. activity change, % for hits at 50 µM. hit rate 0.32% among 360,000; in the data active = activity change below about -80%; inconclusive = mostly about -51% to -80%; note: % is set by controls: 0 for no effect and ±100 for the full control effect
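Neuro2A cells (4,500/well, DMEM with 0.5% FBS) were treated with compound at a single 50 µM final concentration, stimulated with 6 nM IGF for 20 min at 37 °C, and lysed. Phospho-Akt Ser473 was read by HTRF as 665/615 ratio ×10^4.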
D3 antag: qHTS of D3 Dopamine Receptor Antagonist: qHTS; hit rate 2.5% among 360,000; D3R cells, DiscoveRx beta-arrestin luminescence, antagonist mode; active compounds read low; D(3) dopamine receptor (Homo sapiens), P35462; max response, negative = inhibition, %; in the data active = max response below about -50%; inconclusive = no clear call, values can overlap the other calls; note: % is set by controls: 0 for no effect and ±100 for the full control effect
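Cells plated overnight at 1500 cells/well, then exposed to library compounds with dopamine controls for 90 minutes at 37 degrees C. DiscoveRx reagent added for 30–60 minutes at room temperature; luminescence read, quantitative HTS format.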
Active calls of the source: *; i = inactive; ? = inconclusive; / = not tested or not shown; ! = a repeat was not active.

SMILES | RGS4 inh | PI4K2A inh | LDHA block | DRD3 agonist | Akt phos inh | D3 antag
COc1cccc(C2C(C(=O)c3sc(C)nc3C)=C(O)C(=O)N2CCN2CCOCC2)c1OC (stereo not drawn) | 14.9% | 5.9 | -7.2 | 9.7 | -121.7%* | 0.3
COc1ccc(CCN2C(=O)CSC2=Nc2ccc(C(C)C)cc2)cc1OC | -3.0% | 3.5 | 4.8 | 43.4* | i | 45.9
Cc1ccc(-c2[nH]c3cc(C(=O)NCCCn4ccnc4)ccc3c(=O)c2O)cc1 | -11.9% | -3.6 | 0.9 | 6.6 | i | -63.9*
c1ccc(-c2ccccc2OCCCN2CCOCC2)cc1 | 3.6% | 0.2 | -30.1* | 0.4 | i | 0.2
CC1(C(=O)Nc2ccc3c(c2)OCCO3)CSCC(=O)N1CCCN1CCOCC1 (stereo not drawn) | / | -3.5 | -2.7 | 0.7 | i | -12.3
O=C1C(Cc2ccccc2)Nc2ncnc(N3CCOCC3)c2N1Cc1ccc(Br)cc1 (stereo not drawn) | 4.2% | 4.5 | 0.8 | -27.0 | i | -65.7*
CCCCc1ccc(C(Nc2ccc3nnnn3n2)c2cccs2)cc1 (stereo not drawn) | / | / | 5.1 | / | / | /
CN(C)C(CNC(=O)c1ccc(Br)cc1)c1ccco1 (stereo not drawn) | 2.6% | -1.9 | 0.0 | -25.0 | i | -63.2*
CCNC(=S)NC1CC2CCC(C1)N2Cc1ccccc1 (stereo not drawn) | 18.4% | 0.3 | 2.6 | -31.6 | i | -76.3*
Cc1cc(C)n(CCC(=O)N/N=C/c2ccc(Br)c([N+](=O)[O-])c2)n1 | -2.4% | 11.5 | -6.1 | 2.3 | i | -14.8
Cn1cnc([N+](=O)[O-])c1S(=O)(=O)Nc1ccccc1 | 20.4% | -8.7 | -14.5 | -19.2 | i | -9.8
CCN(Cc1cccs1)C(=O)/C=C/c1nc2ccccc2s1 | / | / | 10.0 | / | / | /
C=C1C(=O)[C@]23C[C@H]1CC[C@H]2[C@]1(C)[C@@H](OC(C)=O)CC[C@@](C)(C(=O)O)[C@H]1C[C@@H]3O | / | -23.2 | -7.3 | -10.3 | i | ?
CN(CC1CCCN(CCc2cccc(C(F)(F)F)c2)C1)C(=O)c1ccco1 (stereo not drawn) | 18.3% | -0.1 | -2.0 | -12.7 | i | -62.9*
Cc1ccc(/C=C(\C#N)C(=O)Nc2c(C)cccc2C)s1 | 35.1% | 0.2 | -16.7 | -9.8 | i | -79.9*
Cc1ccc2nc(CSc3nnc(N4CCCCC4)n3-c3ccccc3)cn2c1 | / | / | -3.4 | / | / | /
Cc1ccc(C(=O)c2ccccc2C(=O)OCc2ccc(Cl)cc2Cl)cc1 | / | / | -1.0 | / | / | /
COc1ccccc1CN1C2CCCC1CC(NC(=O)/C=C/c1ccccc1)C2 (stereo not drawn) | -18.5% | 4.9 | -10.5 | -16.4 | i | -64.5*
Cc1ccc2oc(C(=O)N3CCC(Cc4ccccc4)CC3)cc(=O)c2c1 | / | / | 12.7 | / | / | /
CCCc1[nH]nc2c1C1(C(=O)N(CC)c3ccccc31)C(C#N)=C(N)O2 (stereo not drawn) | 28.1% | -2.4 | -2.7 | -2.8 | -109.8%* | 17.9
O=C1C=C(NCC23CC4CC(CC(C4)C2)C3)C2(CCCCC2)O1 | / | / | 3.8 | / | / | /
CCCCNCCS(=O)(=O)NCc1ccccc1OC | -4.8% | -2.0 | -1.0 | -18.5 | i | ?
CCN1C=CC(=C2C(=O)c3ccccc3C2=O)C=C1 | -10.1% | -52.1* | -16.6 | -10.4 | i | -7.5
O=C(NCc1ccccc1)C1=C[C@H](c2csc3ccccc23)C[C@H](OCc2ccc(CO)cc2)O1 | 9.4% | 6.2 | -12.5 | -10.9 | i | 0.0
Cc1noc(C)c1S(=O)(=O)Nc1c(NC2CCCC2)c2ccccc2oc1=O | / | / | -2.9 | / | / | /
SMILES | RGS4 inh | PI4K2A inh | LDHA block | DRD3 agonist | Akt phos inh | D3 antag
Cc1cc(C)c(NC(=O)c2ccc(CSc3ccc(Cl)cc3)cc2)c(C)c1 | / | / | 3.3 | / | / | /
O=c1[nH]c(=O)n(Cc2ccco2)c2c1C(C(F)(F)F)(C(F)(F)F)N=C(c1ccc(F)cc1)N2 | -8.7% | 2.5 | -9.6 | 56.4* | i | 48.0
CCn1cc2nc(SCC(=O)N3CCCC3)n(Cc3ccc(C)cc3)c(=O)c2n1 | / | / | -1.6 | / | / | /
Cn1nccc1C(=O)NC1CCN(Cc2ccccc2)CC1 | 15.2% | -0.3 | -6.4 | -23.2 | i | -79.7*
O=C(NCc1ccc(CN2CCCC2)cc1)c1cccc(Br)c1 | / | / | 1.8 | / | / | /
Cc1ccc(S(=O)(=O)Nc2ccc3nc(C)sc3c2)cc1 | 19.2% | -4.6 | 0.2 | 1.4 | i | 22.3
CCCN(CCO)Cc1ccc(Br)cc1 | -8.5% | 1.1 | -17.8 | -12.5 | i | -11.8
N#Cc1ncn(CC(=O)Nc2cc(F)ccc2F)n1 | / | / | -5.4 | / | / | /
COc1cc(C(=O)Nc2ccc(N3CCOCC3)nc2)cc2c1OCCO2 | / | / | 23.2 | / | / | /
CCCN1C=CC(=C2C(=O)c3ccccc3C2=O)C=C1 | 4.1% | -54.4* | -13.9 | -7.6 | i | 20.0
CCCCCC(=O)N1C[C@@H](O)[C@H](n2cc(-c3ccc(F)cc3)nn2)C[C@@H]1c1ccc(C)cc1 | / | -4.7 | -18.7 | 0.7 | i | 5.4
Nc1ncnc2c1ncn2[C@@H]1O[C@H](CNC(=O)[C@H](N)Cc2cscn2)[C@@H](O)[C@H]1O | 11.3% | -10.9 | -4.6 | -1.7 | i | -83.8*
C=CCc1ccccc1OCCCCN1CCCC1 | -2.7% | 10.0 | -13.9 | -12.5 | i | -83.0*
CCOC(=O)COc1ccc2cc(-c3ccc(Cl)cc3)c(=O)oc2c1 | / | / | 1.7 | / | / | /
CC(C)(C)SCCNC(=O)c1ccccc1 | 17.0% | 0.8 | -5.3 | -2.5 | i | -29.7
Cc1cc(C)c(C#N)c(N2CCN(Cc3ccccc3)CC2)n1 | 23.2% | 7.6 | -1.9 | -59.8 | i | -92.8*
CC(=O)N(Cc1cc2cc(C)ccc2[nH]c1=O)C(C)C | / | / | -15.3 | / | / | /
CCc1ccccc1NS(=O)(=O)c1ccc(OC)c2ncccc12 | -5.4% | -2.7 | 1.3 | 31.5*! | i | 80.1
CC(C)(CNC(=O)c1ccccc1NS(C)(=O)=O)N1CCCCC1 | -8.9% | 3.5 | -4.9 | -20.6 | i | -58.1*
Nc1nc2ccc(N3CCOCC3)cc2s1 | -38.0% | -1.7 | 7.5 | -8.5 | i | -76.0*
COc1cc([N+](=O)[O-])cc(/C=N/NC(=O)c2ccc(NC(=O)c3ccc(C)cc3)cc2)c1O | -8.5% | -1.4 | -2.8 | 5.7 | i | 0.9
CC1CCCCC1Nc1nc2ccc(Cl)cc2n2cnnc12 (stereo not drawn) | 8.5% | -0.2 | -0.8 | 35.0* | i | 4.1
CC(C)/C=N/NC(=O)c1ccc[n+]([O-])c1 | / | / | 13.0 | / | / | /
CC(C)CNC(=S)NC1CC2CCC(C1)N2Cc1ccccc1 (stereo not drawn) | -11.7% | -1.9 | -10.1 | -27.9 | i | -74.5*
Cc1cccc(C(=O)O/N=C(\N)c2cccc([N+](=O)[O-])c2)c1 | 26.6% | 3.6 | -10.2 | -14.6 | / | -29.0

Screening results (PubChem)
